Assay outcomes as filed in PubChem.
Shown are actives, neighbours in structure and some others; about 21% of the full set was active somewhere.
CYP2C19 inhib – blocks human cytochrome P450 2C19 | CYP2C19 Supersomes, luciferin-H EGE luminescence, 30 min | inhibition, % at 5 µM | P33261 | 96,000 tested, 21% active;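 active = CYP2C19 inhibition above a set limit at 5 µM in the primary screen, cut at about 50% in these data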;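 also: plate controls were negative control wells for no effect and 2.5 mM tranylcypromine positive control for full effect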
Target sequence (P33261 whole entry, looked up): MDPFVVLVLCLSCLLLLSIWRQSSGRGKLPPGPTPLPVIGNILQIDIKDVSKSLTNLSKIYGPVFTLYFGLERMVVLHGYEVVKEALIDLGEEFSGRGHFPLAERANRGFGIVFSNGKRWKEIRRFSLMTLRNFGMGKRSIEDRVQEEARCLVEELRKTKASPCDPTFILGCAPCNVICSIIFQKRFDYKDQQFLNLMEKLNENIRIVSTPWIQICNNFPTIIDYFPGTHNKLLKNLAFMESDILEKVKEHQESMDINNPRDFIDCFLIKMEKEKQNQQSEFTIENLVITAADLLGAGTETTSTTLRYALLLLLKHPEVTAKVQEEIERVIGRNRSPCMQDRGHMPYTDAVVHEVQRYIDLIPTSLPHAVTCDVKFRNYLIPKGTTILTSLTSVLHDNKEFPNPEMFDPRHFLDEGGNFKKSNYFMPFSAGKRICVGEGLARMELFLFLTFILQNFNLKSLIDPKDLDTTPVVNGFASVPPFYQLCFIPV
MRP resist rev – MRP-mediated drug resistance reversal. H69AR cells + 2 uM doxorubicin, CellTiter-Glo, 72 h. differential viability (reversal), % at 10 µM. 85,000 tested, 0.04% active. AID 602;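 active = viability drop by adding the cancer drug above about 55%, with treated viability meeting a 40% cutoff, limit read from the data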;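 also: viability without doxorubicin minus viability with 2 µM doxorubicin for each compound; larger differential means the compound sensitizes cells more to doxorubicin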
CYP2C9 inhib – blocks human cytochrome P450 2C9. P11712. CYP2C9 Supersomes, luciferin-H conversion, luminescence. inhibition, % at 5 µM. 96,000 tested, 20% active;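 active = blocking of liver enzyme CYP2C9 beyond about 50% at 5 µM, limit read from the data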
MRP-1 activ – activates MRP-1 | 140,000 tested, 0.61% active | viability increase, % at 10 µM | AID 799 | H69AR cells + doxorubicin, viability rescue, CellTiter-Glo;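 active = viability gain under doxorubicin at or above a set limit, the compound median plus 3 SD, cut at about 4.7% in these data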;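 also: MRP-1 overexpressing cells given doxorubicin 25 µM after compound pretreatment; 18-22 h compound pretreatment then 72 h with doxorubicin before readout; 0% = doxorubicin-only wells and 100% = vehicle-treated cells without doxorubicin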
CYP2C19 act – activators of human cytochrome P450 2C19; P33261; recombinant CYP2C19, luciferin-H EGE luminescence; hits give high values; 0 = fully inhibited enzyme, 1 = untreated enzyme; activation factor at 5 µM; 96,000 tested, under 10 active; AID 1025;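 active = activation factor of at least 2 at 5 µM in the primary screen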;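 also: 0 = wells with 2.5 mM tranylcypromine and 1 = vehicle-only wells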
CYP2C9 act – activators of human CYP2C9. recombinant CYP2C9, luciferin-H conversion, luminescence; hits give high values; factor 1 = untreated enzyme, 0 = blocked. activation factor at 5 µM. 96,000 tested, 1.4% active. AID 1024;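 active = activation factor of 2 or more for CYP2C9 at a 5 µM dose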;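 also: 0 = sulfaphenazole-blocked wells and 1 = vehicle-only wells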
* hit, by the source's call; nt = no result given.

SMILES | CYP2C19 inhib | MRP resist rev | CYP2C9 inhib | MRP-1 activ | CYP2C19 act | CYP2C9 act
COCCn1c(SCC(=O)c2ccc(F)cc2)nnc1C(C)C | 75.9* | 18.0 | 78.7* | -2.3 | 0.2 | 0.2
COc1ccccc1CNC(=O)C1CCN(S(=O)(=O)c2ccc3c(c2)OCCCO3)CC1 | nt | nt | nt | 1.2 | nt | nt
CCC(C)(C(=O)NC1CCCC1)N(C(=O)CC1NC(=O)NC1=O)c1ccc(C)cc1 (stereo not drawn) | 3.8 | -4.5 | -7.3 | -0.1 | 1 | 1.1
CCc1nc(SCc2cccnc2)[nH]c(=O)c1C | 41.8 | -0.2 | 82.0* | 0.6 | 0.6 | 0.2
COC(=O)c1cc(CSc2nnc(-c3ccccc3)c(-c3ccccc3)n2)oc1C | 11.7 | -6.9 | 52.8* | -0.3 | 0.9 | 0.5
O=C(CCCc1nc(-c2ccc(Cl)cc2)no1)Nc1cccnc1 | 52.2* | 16.4 | 74.8* | 0.2 | 0.5 | 0.3
CCCCOc1ccc(Cl)cc1CSc1n[nH]c(C)n1 | 84.7* | 3.3 | 64.5* | -1.3 | 0.2 | 0.4
Cc1ccc(-c2nnn(CC(=O)Nc3ccccc3-c3ccccc3)n2)c(-n2cnnn2)c1 | 35.9 | 4.6 | 52.2* | -1.6 | 0.6 | 0.5
Cc1cc(Br)c(NC(=O)COC(=O)C2CC2C)c(Br)c1 (stereo not drawn) | nt | nt | nt | 0.2 | nt | nt
Cc1ccc(Cl)cc1N1CCN(C(=O)c2ccc(NS(=O)(=O)c3c(C)noc3C)cc2)CC1 | 14.6 | nt | 99.5* | -0.2 | 0.9 | 0
Nc1nnc(SCCOc2cccc(Br)c2)s1 | 92.1* | 6.6 | 46.1 | -1.1 | 0.1 | 0.5
COc1cccc2cc(C(=O)N3CCC(C)CC3)c(=O)oc12 | 28.7 | -1.9 | -194.1 | 3.0 | 0.7 | 2.9*
COc1ccc(C2NC(=O)NC(O)(C(F)(F)F)C2C(=O)c2ccccc2)cc1OC (stereo not drawn) | 9.4 | nt | 18.5 | -0.1 | 0.9 | 0.8
CCn1nc(C)c(C2C(C#N)=C(N)OC3=C2C(=O)CCC3)c1C (stereo not drawn) | nt | nt | nt | -0.8 | nt | nt
Cc1nn(C)cc1/C=N/NC(=O)C(C)(C)Oc1ccc(Cl)cc1 | 18.4 | nt | 27.9 | 0.6 | 0.8 | 0.7
Cc1cccc(C)c1NC(=O)C1C2C=CC(C2)C1C(=O)NCc1ccccn1 (stereo not drawn) | 4.0 | 3.1 | -1.3 | 1.6 | 1 | 1
CC#CCC(CC#CC)c1nc2ccccc2c(=O)n1N | nt | nt | nt | -0.6 | nt | nt
O=C(c1cccs1)N1CCC(c2ccccc2)C1 (stereo not drawn) | 97.9* | 16.8 | 80.7* | 1.0 | 0 | 0.2
Cc1ccc2oc(=O)n(CC(=O)O)c2c1 | 8.2 | -2.1 | 2.1 | 0.2 | 0.9 | 1
CSc1nnc2c(n1)OC(C)N(C(=O)c1ccccc1)c1ccccc1-2 (stereo not drawn) | 23.8 | 21.5 | 53.9* | -3.6 | 0.8 | 0.5
Cc1ccc(CNS(=O)(=O)c2ccc(C(C)(C)C)cc2)n1C | 73.2* | -7.3 | -89.6 | -0.9 | 0.3 | 1.9
COC(=O)C1=C(C(=O)OC)SC(=C2C(=S)C(C)(C)N(C(=O)C3CC3)c3ccccc32)S1 | 69.4* | 19.6 | 77.7* | -0.1 | 0.3 | 0.2
Cc1onc(-c2ccccc2Cl)c1C(=O)Nc1nnc(-c2ccc(F)cc2)s1 | 26.9 | nt | 46.8 | 1.5 | 0.7 | 0.5
COC(=O)c1[nH]c2ccccc2c1NS(=O)(=O)c1ccc(F)c(C)c1 | 93.3* | 7.2 | 48.5 | -1.9 | 0.1 | 0.5
CCOc1ccccc1Nc1nc(-c2sc(NC(=O)c3ccccc3)nc2C)cs1 | 10.1 | nt | 47.7 | -1.9 | 0.9 | 0.5
SMILES | CYP2C19 inhib | MRP resist rev | CYP2C9 inhib | MRP-1 activ | CYP2C19 act | CYP2C9 act
COc1ccc(C(=O)NCC2OCCc3ccccc32)c(O)c1 (stereo not drawn) | 90.3* | -5.7 | 50.7* | 1.8 | 0.1 | 0.5
Cc1cc(Nc2ccc(F)cc2C)n2nc(C)nc2n1 | -18.9 | 10.4 | -12.6 | -0.7 | 1.2 | 1.1
O=C(NCc1cccnc1)NC1(C(F)(F)F)Oc2ccccc2O1 | 90.4* | -14.9 | 24.8 | -4.5 | 0.1 | 0.8
CC(=O)Nc1ccccc1C(=O)N1CC(C)OC(C)C1 (stereo not drawn) | -8.6 | -10.8 | 2.6 | 0.5 | 1.1 | 1
COC(=O)C1C(=O)NC(SC)=C(C#N)C1c1ccccc1F (stereo not drawn) | nt | 1.0 | nt | -1.5 | nt | nt
CCCOc1ccc(C(=O)c2nc3c(n2O)CCCC3)cc1 | 5.5 | nt | 24.1 | 0.9 | 0.9 | 0.8
COc1ccc(C(C)=O)cc1CN1C(=O)NC2(CCCCCC2)C1=O | 88.3* | nt | 29.0 | -0.8 | 0.1 | 0.7
CC1=C(C(=O)OCc2ccccc2)C(c2ccc(N(C)C)cc2)NC(=O)N1 (stereo not drawn) | nt | 2.0 | nt | -0.6 | nt | nt
COc1cc2c(cc1OC)C(c1ccc(-c3ccc(Cl)c(Cl)c3)o1)=NCC2 | 82.9* | -13.3 | 94.8* | -6.1 | 0.2 | 0.1
CC1(C)CC(=O)C2=C(C1)OC(N)=C(C#N)C21CCN(Cc2ccccc2)CC1 | 73.0* | -9.6 | 74.1* | -3.6 | 0.3 | 0.3
O=C(CCC1CCCCC1)NCc1ccc(F)cc1 | nt | nt | nt | -1.2 | nt | nt
COc1cc(OC)cc(-c2cc3nc(C)c(CCC(=O)NC(C)CCc4ccco4)c(C)n3n2)c1 (stereo not drawn) | 49.7 | nt | 46.0 | -2.2 | 0.5 | 0.5
COc1ccc(N2CCN(C(=O)Cc3cccs3)CC2)cc1 | 53.7* | 0.4 | 34.3 | 2.5 | 0.5 | 0.7
Cc1ccc(CNc2nc(N)c([N+](=O)[O-])c(Nc3cccc(F)c3)n2)cc1 | 50.0* | -12.2 | 65.2* | 1.6 | 0.5 | 0.3
NC(=O)c1nsc(C(=O)N(CC(=O)NCc2ccc3c(c2)OCO3)C2CCCC2)c1N | 42.1 | 3.6 | -7.9 | -1.7 | 0.6 | 1.1
CCCCn1c(CN2CCN(c3cccc(Cl)c3)CC2)nc2c1c(=O)n(C)c(=O)n2C | 56.3* | 6.8 | 85.3* | -1.6 | 0.4 | 0.1
COc1ccc(C(c2nnnn2Cc2ccc(F)cc2)N2CCN(c3ccc(OC)cc3)CC2)cc1 (stereo not drawn) | 37.6 | -23.9 | 49.8 | 0.1 | 0.6 | 0.5
CC(C)c1nnc(NC(=O)CCC(=O)NCc2cccs2)s1 | -6.5 | -7.6 | 9.3 | 1.4 | 1.1 | 0.9
CCCn1nc(NC(=O)c2ccncc2)c2cc3ccccc3nc21 | 92.6* | -15.4 | 94.6* | -0.8 | 0.1 | 0.1
Cc1ccc(-c2noc(CCC(=O)NCc3ccco3)n2)cc1 | 13.0 | -8.4 | 47.2 | -1.3 | 0.9 | 0.5
CCOC(=O)c1c(-c2ccc(C)cc2)csc1NC1=NS(=O)(=O)c2ccccc21 | nt | nt | nt | -1.6 | nt | nt
CC(C)(C)c1cc(-c2ccco2)c(C#N)c(SCC#N)n1 | 40.5 | -3.2 | 94.6* | 0.9 | 0.6 | 0.1
Cc1sc2c(c1C)c(=O)n(-c1cccc(C(F)(F)F)c1)c(=O)n2CC(=O)NCc1ccco1 | 9.6 | 12.0 | 8.4 | -0.6 | 0.9 | 0.9
COc1ccc2c(c1)C(=O)c1ccccc1CO2 | 11.4 | 10.9 | 9.3 | -2.1 | 0.9 | 0.9
Clc1ccccc1-c1nn2c(Cn3cnc4ccccc43)nnc2s1 | 57.6* | 12.4 | 25.1 | -1.6 | 0.4 | 0.7
Cc1oc2c(c1C(=O)Nc1ccc(C(=O)O)cc1)CCCC2 | -7.9 | 24.8 | 32.6 | -1.9 | 1.1 | 0.7
CCn1c2ccccc2n2c(=O)c(=O)n(CC(=O)Nc3ccc(C(C)C)cc3)nc12 | nt | nt | nt | -1.8 | nt | nt
